Screens: PubChem BioAssay, National Center for Advancing Translational Sciences (NCATS)
Only a selection was taken, and hits are over-represented in it overall.
Shiga inhibitor = A qHTS for Small Molecule Inhibitors of Shiga Toxin; Vero cells, Shiga toxin protein synthesis inhibition reporter; inhibition, % at 38.7 µM; actives 9.2% (n = 290,000); in the data active = inhibition mostly above about 28%, no sharp cut-off; inactive = mostly below about 43%
LmPK inh = qHTS Assay for Inhibitors of Leishmania Mexicana Pyruvate Kinase (LmPK); actives 0.37% (n = 290,000); Potency, µM (doses to about 57.5 µM), actives largely listed as inhibitors; AID 1721, 2009; purified LmPK, Kinase-Glo ATP luminescence, 1 h; Q27686
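In 50 mM imidazole pH 7.2 with 7 mM MgCl2, LmPK (0.1 nM) turned over PEP (0.5 mM) and ADP (0.1 mM) for 1 h at room temperature. Luciferase read-out of ATP.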
FBPA Giardia inh = qHTS Assay for Inhibitors of Fructose-1,6-bisphosphate Aldolase from Giardia Lamblia | purified Giardia FBPA | A8B2U2 | Potency, µM (titrated, usually from 59.6 µM), hits mostly inhibitors | actives 0.71% (n = 290,000); also: nearly all actives have a fitted effect of over 55% in size
Target sequence (A8B2U2 whole entry, looked up): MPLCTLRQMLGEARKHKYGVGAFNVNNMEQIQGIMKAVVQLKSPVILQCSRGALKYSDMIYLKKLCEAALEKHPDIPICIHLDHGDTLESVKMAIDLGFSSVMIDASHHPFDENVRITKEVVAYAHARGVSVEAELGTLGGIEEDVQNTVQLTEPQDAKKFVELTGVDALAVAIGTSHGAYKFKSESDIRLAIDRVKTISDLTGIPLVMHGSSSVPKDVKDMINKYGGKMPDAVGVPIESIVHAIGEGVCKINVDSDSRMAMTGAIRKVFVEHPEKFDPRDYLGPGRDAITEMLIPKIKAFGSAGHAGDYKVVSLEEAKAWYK
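Giardia FBPA (40 nM reagent) was preincubated 10 min at RT with compound (up to 57.5 uM final), then substrate plus GAPDH/TPI/NAD/arsenate coupling system with diaphorase/resazurin was added; resorufin fluorescence (525/598 nm) was read after 20 min.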
CHX counter = Cycloheximide Counterscreen for Small Molecule Inhibitors of Shiga Toxin; cell reporter, cycloheximide protein synthesis inhibition counterscreen; max response, %; actives 12% (n = 300,000); AID 2314, 2010; in the data active = max response mostly above about 13%, no sharp cut-off; inactive = mostly below about 14%; also: read at 38.3 µM for the half of the compounds with a filed dose
RE007 growth inh = qHTS Assay for Inhibitors of the HIV-1 protein Vpr | Potency, µM (highest dose often 92.2 µM), hits mostly inhibitors | actives 0.21% (n = 360,000) | S. pombe RE007 Vpr strain, BacTiter-Glo ATP luminescence, 24 h | AID 651644, 2012; active = well fitted falling curve with a large enough effect; also: nearly all actives have a fitted effect of over 50% in size
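Fission yeast strain RE007, carrying one chromosomally integrated HIV-1 vpr copy, was seeded at OD 0.01 in PMG+AL medium with 23 nL pinned compound. After 24 h at 30 °C and 99% humidity, viability was read by BacTiter-Glo luminescence.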
Tb PYK inh = qHTS of Trypanosoma Brucei Inhibitors; actives 0.12% (n = 410,000); TbPYK enzyme, Kinase-Glo Plus ATP luminescence, 45 min; pyruvate kinase (Trypanosoma brucei), Q57TT1; Potency, µM (doses to about 76.8 µM), usual class: inhibitors; also: nearly all actives have a fitted effect of over 50% in size
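Activity of T. brucei pyruvate kinase was followed by Kinase-Glo Plus luminescence after the enzyme reacted 45 min at room temperature with 130 uM ADP (final) and substrate. Test compounds were added before ADP at multiple concentrations.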
A number is an active result; [ ] = remark or other dose. Unless noted, calls follow the shape of the dose curve; as a rule, active = well fitted curve in the direction sought with a large enough effect; inconclusive = small, poorly fitted or top-dose-only effect, or another doubt; inactive = no such curve, though single readings can be large; an effect the other way counts as inactive or inconclusive.

For Cc1ccccc1OCCCC(=O)Nc1nccs1 the results were Shiga inhibitor inactive, LmPK inh inactive, FBPA Giardia inh inactive, CHX counter inactive, RE007 growth inh inactive and Tb PYK inh inactive.
Screening COc1cc(/C=N/Nc2ccc(Cl)c(C(=O)O)c2)ccc1OC(=O)c1ccco1 returned Shiga inhibitor 68, LmPK inh inactive, FBPA Giardia inh inactive, CHX counter 37, RE007 growth inh inactive and Tb PYK inh inactive.
Cc1ccc(C(=O)Nc2onc(C)c2C#N)cc1 was read as Shiga inhibitor inactive, LmPK inh inactive, FBPA Giardia inh inactive, CHX counter 12, RE007 growth inh inactive and Tb PYK inh inactive.
For COc1ccc2[nH]cc(C(=O)CN3CCN(C4CCCCC4)CC3)c2c1 the results were Shiga inhibitor inactive, LmPK inh inactive, FBPA Giardia inh inactive, CHX counter inactive, RE007 growth inh inactive and Tb PYK inh inactive.
Screening O=C(Nc1ccccn1)c1cccs1 returned Shiga inhibitor 76, LmPK inh inconclusive, FBPA Giardia inh inactive, CHX counter 52, RE007 growth inh inactive and Tb PYK inh inconclusive.
For CN(C)CCCOC1C(C(O)CO)OC2OC(C)(C)O[C@@H]21 (some centres undefined) the results were FBPA Giardia inh inactive and Tb PYK inh inactive.
COc1cc(/C=N\Nc2nc(-c3ccc(C)cc3)c(NC(C)=O)s2)ccc1O was read as Shiga inhibitor inactive, LmPK inh inactive, FBPA Giardia inh inactive, CHX counter 19, RE007 growth inh inactive and Tb PYK inh inactive.
Screening COC(=O)C(Cc1cccc(C)n1)(c1ccccc1)c1ccccc1 returned Shiga inhibitor inactive, LmPK inh inactive, FBPA Giardia inh inactive, CHX counter inactive, RE007 growth inh inactive and Tb PYK inh inactive.
For CCn1c(SCC(=O)c2ccc3c(c2)OCCO3)nnc1-c1ccco1 the results were Shiga inhibitor inactive, LmPK inh inactive, FBPA Giardia inh inconclusive, CHX counter 15, RE007 growth inh inactive and Tb PYK inh inactive.
`COc1cccc(CN(C)C(=O)Cc2c[nH]c3ccccc23)c1OC` gave Shiga inhibitor inactive, LmPK inh inactive, CHX counter inactive, RE007 growth inh inactive and Tb PYK inh inactive.
Screening COc1ccc(C(=O)Oc2ccc(F)cc2C(=O)/C=C/c2ccc(OC)c(OC)c2)cc1 returned Shiga inhibitor inactive, LmPK inh inactive, FBPA Giardia inh inactive, CHX counter inactive, RE007 growth inh inactive and Tb PYK inh inactive.
Screening CC(C)(C)C(=O)N1CCc2cc(-c3csc(N)n3)ccc21 returned Shiga inhibitor inactive, LmPK inh inconclusive, CHX counter inactive, RE007 growth inh inactive and Tb PYK inh inactive.
`COc1ccc(C2Nc3ccccc3C(=O)N2c2ccc(C)cc2)cc1Cn1cc([N+](=O)[O-])cn1` (centres undefined) gave Shiga inhibitor 50, LmPK inh inactive, FBPA Giardia inh inactive, CHX counter 38, RE007 growth inh inactive and Tb PYK inh inactive.
Cn1c(SCC(=O)Nc2nccs2)nnc1C12CC3CC(CC(C3)C1)C2 was read as Shiga inhibitor inactive, LmPK inh inactive, FBPA Giardia inh inactive, CHX counter 27, RE007 growth inh inactive and Tb PYK inh inactive.
Screening O=C(Nc1cccnc1)Nc1ccc(Br)cc1Cl returned Shiga inhibitor 56, LmPK inh inactive, FBPA Giardia inh inactive, CHX counter 29, RE007 growth inh inactive and Tb PYK inh inactive.
`COCOCCn1cc(CN2CCS(=O)(=O)N(Cc3ccc(-c4ccncc4)cc3)C(C(C)C)C2=O)nn1` (centres undefined) gave RE007 growth inh inactive and Tb PYK inh inactive.
Screening COc1cc(/C=N/NC(=O)c2ccccn2)cc2c1OCO2 returned Shiga inhibitor 107, LmPK inh inactive, FBPA Giardia inh inactive, CHX counter 57, RE007 growth inh inactive and Tb PYK inh inactive.
Screening CN1CCN(C(=S)c2ccc(-c3cccc([N+](=O)[O-])c3)o2)CC1 returned Shiga inhibitor 102, LmPK inh inactive, FBPA Giardia inh inactive, CHX counter 51, RE007 growth inh inactive and Tb PYK inh inactive.
Screening O=C(c1ccccc1)c1nnc(-c2ccccc2F)o1 returned Shiga inhibitor 68.7, LmPK inh 14.1µM, FBPA Giardia inh inactive, CHX counter 44.7, RE007 growth inh inactive and Tb PYK inh inactive.
Screening CCc1ccc(-c2csc(NC(=O)COC(=O)CCc3nc4ccccc4s3)n2)cc1 returned Shiga inhibitor 53, LmPK inh inactive, FBPA Giardia inh inactive and CHX counter 48.
C/C(=N\Nc1ccccn1)c1ccc2c(c1)OCO2 was read as Shiga inhibitor 72, LmPK inh inactive, FBPA Giardia inh inactive, CHX counter 44, RE007 growth inh inactive and Tb PYK inh inactive.
`Cc1ccc(C2=NCN(c3ccc(C(=O)O)cc3)C(=S)N2)cc1` gave Shiga inhibitor inactive, LmPK inh inactive, FBPA Giardia inh inactive and CHX counter 39.1.
`COc1ccc(-c2cn3c(n2)sc2cc(C(=O)NCc4cccc(F)c4)ccc23)cc1` gave Tb PYK inh inactive.
Screening O=C(CNC(=O)c1ccco1)Nc1ccncc1 returned RE007 growth inh inactive and Tb PYK inh inactive.
`COCCn1c(SCC(=O)N2CCCC2)nnc1C(C)C` gave Shiga inhibitor inactive, LmPK inh inactive, FBPA Giardia inh inactive, CHX counter inactive, RE007 growth inh inactive and Tb PYK inh inactive.
Screening Cc1nnc(N/N=C/c2cc([N+](=O)[O-])c(N3CCC(C)CC3)cc2N2CCC(C)CC2)n1N returned Shiga inhibitor inactive, LmPK inh inactive, FBPA Giardia inh 10µM, CHX counter inactive, RE007 growth inh inactive and Tb PYK inh inactive.
`COc1cc2ccccc2cc1C(=O)Nc1ccc(N2CCN(C)CC2)cc1` gave Shiga inhibitor inactive, LmPK inh inactive, FBPA Giardia inh inactive, CHX counter 43 and RE007 growth inh inactive[3.69 µM].
For O=C(CN1C(=O)CC(c2ccccc2)Sc2ccccc21)NCC1CCCO1 (centres undefined) the results were Shiga inhibitor inactive, LmPK inh inactive, FBPA Giardia inh inactive, CHX counter inactive, RE007 growth inh inactive and Tb PYK inh inactive.
Screening CSCC[C@H](NC(=O)[C@@H]1Cc2ccccc2CN1)C(=O)Nc1ccc2c(c1)OCCO2 returned Shiga inhibitor 87.5, LmPK inh inactive, FBPA Giardia inh inactive, CHX counter 51.7, RE007 growth inh inactive and Tb PYK inh inactive.
For COc1ccc2c(c1)CCc1c(C(=O)Nc3ccc(C#N)cc3)noc1-2 the results were Tb PYK inh inactive.
For Cc1ccccc1NC(=O)CSc1nc(-c2ccccc2)cn1-c1ccccc1F the results were Tb PYK inh inactive.
Screening Cc1cccn2c(=O)c(C(=O)NCCc3ccccc3)cnc12 returned Tb PYK inh inactive.
`Cc1ccc(/C=C(\CCC(=O)O)c2nc3ccccc3s2)cc1[N+](=O)[O-]` gave Shiga inhibitor inactive, LmPK inh inactive, FBPA Giardia inh inactive, CHX counter inactive, RE007 growth inh inconclusive and Tb PYK inh inactive.
